Measured values: PubChem BioAssay (NCATS)
Records with an inconclusive call do not appear. Where a call stands in place of a potency, no number is given. Calls of active or inactive are those of the source. Calls follow the shape of the dose curve; as a rule, active = well fitted curve in the direction sought with a large enough effect; inconclusive = small, poorly fitted or top-dose-only effect, or another doubt; inactive = no such curve, though single readings can be large; an effect the other way counts as inactive or inconclusive.

The compounds below were run against Aldehyde dehydrogenase, mitochondrial (Homo sapiens) (UniProt P05091) (assay: qHTS for Inhibitors of the Aldehyde Dehydrogenase Family (ALDH2) Primary screen (AID 2061308; also: nearly all actives have a fitted effect of over 55% in size)). Details: ALDH2 enzyme inhibition qHTS, 1536-well; series mostly up to 56 µM.

Row | Structure (SMILES) | Potency
1 | C/C(=C\c1ccsc1)C1Nc2cccc3cccc(c23)N1 | inactive
2 | Cc1ccc(-c2ccc(=O)n(CC(=O)N(C)[C@@H](C)c3ccccc3)n2)cc1 | inactive
3 | CCCCc1ccc(-c2ccc(=O)n(CC(=O)NCCc3ccccc3)n2)cc1 | inactive
4 | O=C(Cn1cc(CN(Cc2ccccc2)Cc2ccccc2)nn1)Nc1cc(C(F)(F)F)ccc1Cl | inactive
5 | CCN(CC)CCCC(C)n1c(-c2ccccc2)nc2c(NC3CCCCC3)nc(C)nc21 (stereo not given) | inactive
6 | Cc1ccc(S(=O)(=O)Nc2cnccc2C(=O)Nc2nc(-c3nc4ccccc4s3)cs2)cc1 | inactive
7 | Cc1ccc(N2C(=O)c3ccccc3C2=O)c(C)c1 | inactive
8 | Cc1cc(C)nc(NC(=S)N2CCN(Cc3cccc4ccccc34)CC2)c1 | inactive
9 | Cc1cc(C)nc(NC(=S)N2CCN(c3ccc(C(F)(F)F)cc3C(F)(F)F)CC2)c1 | inactive
10 | COc1cc(O)c(C(CC(=O)N2CCC(C)CC2)c2ccc(OC)c(OC)c2)c(OC)c1 (stereo not given) | inactive
11 | CC(C)CC(=O)O[C@@H]1OC=C(CO[C@@H]2O[C@H](CO[C@@H]3O[C@H](CO)[C@@H](O)[C@H](O)[C@H]3O)[C@@H](O)[C@H](O)[C@H]2O)[C@H]2C[C@H](O)[C@@H](CO)[C@@H]12 | inactive
12 | COc1ccc(C2=Nn3c(nnc3-c3ccccc3OC)SC2)cc1OC | inactive
13 | CCOc1ccc(CCNC(=O)c2cc3ccccc3n2Cc2ccc(Cl)c(F)c2)cc1OCC | inactive
14 | CCc1ccc2oc(NC3=NC(c4[nH]ncc4Cl)C4=C(CCCC4=O)N3)nc2c1 (stereo not given) | inactive
15 | O=C(O)c1ccc(-c2ccc3ncnc(NCCc4cnc[nH]4)c3c2)o1 | inactive
16 | Cn1nnnc1Sc1ncnc2scc(-c3cccc(F)c3)c12 | inactive
17 | CCCn1c(C)nc2c(NC3CCCCC3)nc(C)nc21 | inactive
18 | Cc1cccc(C2N=C(Nc3nc4ccccc4o3)NC3=C2C(=O)CCC3)c1 (stereo not given) | inactive
19 | COc1ccccc1S(=O)(=O)Nc1cnccc1C(=O)Nc1nc(-c2ccccc2)cs1 | inactive
20 | COCCNc1nc(C)nc2c1nc(-c1ccccc1)n2CCN1CCCCC1 | inactive

Row | Structure (SMILES) | Potency
21 | Cc1ccc(OCCn2c(CCNC(=O)COc3ccccc3Br)nc3ccccc32)cc1 | inactive
22 | O=C(O)c1ccc2c(c1)C(=O)N([C@H](Cc1ccc(-c3ccccc3)cc1)C(=O)O)C2=O | inactive
23 | Cn1nnnc1Sc1ncnc2scc(-c3cccc(Cl)c3)c12 | inactive
24 | CCCCN(C)C(=O)Cn1nc(-c2ccc(F)cc2)ccc1=O | inactive
25 | Cc1ccnc(NC(=S)N2CCc3ccccc3C2)c1 | inactive
26 | COc1cc(Cl)c(C)cc1NC(=O)C(OC(=O)CNC(=O)c1ccccc1)c1ccccc1 (stereo not given) | inactive
27 | Cc1ccnc(NC(=S)N2CC3CN(c4ccc(Cl)cc4C(F)(F)F)CC3C2)c1 (stereo not given) | inactive
28 | Cc1cc(N[S+](=O)([O-])c2ccc3c(c2)CCC(=O)N3C)ccc1F | inactive
29 | CC1=CC(=O)C2C(C)(C)CCC[C@]2(C)[C@H]1CC[C@H](C)CC(=O)O (stereo not given in full) | inactive
30 | Cc1ccc(S(=O)(=O)Nc2cncc(C(=O)Nc3nc(-c4ccccc4)cs3)c2)cc1 | inactive
31 | COc1cc(-c2ccc3ncnc(NCc4ccc(C)o4)c3c2)cc(OC)c1OC | inactive
32 | c1cncc(CNc2ncnc3ccc(-c4ccc5c(c4)OCO5)cc23)c1 | inactive
33 | O=C(O)CNc1cccc(-c2nn3c(=O)cc(N4CCNCC4)nc3s2)c1 | inactive
34 | Nc1ccc(S(=O)(=O)N2CCCN(S(=O)(=O)c3ccc4c(c3)OCCO4)CC2)cc1 | inactive
35 | COc1ccccc1-c1csc(N2CCC(C(N)=O)CC2)n1 | inactive
36 | O=C(Nc1ccc(S(=O)(=O)Nc2nccs2)cc1)c1ccnc2ccccc12 | inactive
37 | Fc1cc(Nc2nc(-c3ccncc3)nc3ccccc23)ccc1-c1cccc(C(F)(F)F)c1 | inactive
38 | CCOC(=O)c1ccc(-c2ccc3ncnc(NCc4csc(C)n4)c3c2)o1 | inactive
39 | Cc1cc2c(s1)c1cnn(Cc3ccc(Cl)c(Cl)c3)c(=O)c1n2C | inactive
40 | CSc1ccc(CNc2ncnc3ccc(-c4c(C)noc4C)cc23)cc1 | inactive

What follows are compounds tested against Retinaldehyde dehydrogenase 3 (Homo sapiens) (UniProt P47895) (assay: qHTS for Inhibitors of the Aldehyde Dehydrogenase Family (ALDH1A3) Primary screen (AID 2061315)). Details: ALDH inhibition qHTS; series mostly up to 56 µM.

Row | Structure (SMILES) | Potency
41 | C/C(=C\c1ccsc1)C1Nc2cccc3cccc(c23)N1 | inactive
42 | Cc1ccc(-c2ccc(=O)n(CC(=O)N(C)[C@@H](C)c3ccccc3)n2)cc1 | inactive
43 | CCCCc1ccc(-c2ccc(=O)n(CC(=O)NCCc3ccccc3)n2)cc1 | inactive
44 | O=C(Cn1cc(CN(Cc2ccccc2)Cc2ccccc2)nn1)Nc1cc(C(F)(F)F)ccc1Cl | inactive
45 | CCN(CC)CCCC(C)n1c(-c2ccccc2)nc2c(NC3CCCCC3)nc(C)nc21 (stereo not given) | inactive
46 | Cc1ccc(S(=O)(=O)Nc2cnccc2C(=O)Nc2nc(-c3nc4ccccc4s3)cs2)cc1 | inactive
47 | Cc1ccc(N2C(=O)c3ccccc3C2=O)c(C)c1 | inactive
48 | Cc1cc(C)nc(NC(=S)N2CCN(Cc3cccc4ccccc34)CC2)c1 | inactive
49 | Cc1cc(C)nc(NC(=S)N2CCN(c3ccc(C(F)(F)F)cc3C(F)(F)F)CC2)c1 | inactive
50 | COc1cc(O)c(C(CC(=O)N2CCC(C)CC2)c2ccc(OC)c(OC)c2)c(OC)c1 (stereo not given) | inactive
51 | CC(C)CC(=O)O[C@@H]1OC=C(CO[C@@H]2O[C@H](CO[C@@H]3O[C@H](CO)[C@@H](O)[C@H](O)[C@H]3O)[C@@H](O)[C@H](O)[C@H]2O)[C@H]2C[C@H](O)[C@@H](CO)[C@@H]12 | inactive
52 | COc1ccc(C2=Nn3c(nnc3-c3ccccc3OC)SC2)cc1OC | inactive
53 | CCOc1ccc(CCNC(=O)c2cc3ccccc3n2Cc2ccc(Cl)c(F)c2)cc1OCC | inactive
54 | CCc1ccc2oc(NC3=NC(c4[nH]ncc4Cl)C4=C(CCCC4=O)N3)nc2c1 (stereo not given) | inactive
55 | O=C(O)c1ccc(-c2ccc3ncnc(NCCc4cnc[nH]4)c3c2)o1 | inactive
56 | Cn1nnnc1Sc1ncnc2scc(-c3cccc(F)c3)c12 | inactive
57 | CCCn1c(C)nc2c(NC3CCCCC3)nc(C)nc21 | inactive
58 | Cc1cccc(C2N=C(Nc3nc4ccccc4o3)NC3=C2C(=O)CCC3)c1 (stereo not given) | inactive
59 | COc1ccccc1S(=O)(=O)Nc1cnccc1C(=O)Nc1nc(-c2ccccc2)cs1 | inactive
60 | COCCNc1nc(C)nc2c1nc(-c1ccccc1)n2CCN1CCCCC1 | inactive

Row | Structure (SMILES) | Potency
61 | Cc1ccc(OCCn2c(CCNC(=O)COc3ccccc3Br)nc3ccccc32)cc1 | inactive
62 | O=C(O)c1ccc2c(c1)C(=O)N([C@H](Cc1ccc(-c3ccccc3)cc1)C(=O)O)C2=O | inactive
63 | Cn1nnnc1Sc1ncnc2scc(-c3cccc(Cl)c3)c12 | inactive
64 | CCCCN(C)C(=O)Cn1nc(-c2ccc(F)cc2)ccc1=O | inactive
65 | Cc1ccnc(NC(=S)N2CCc3ccccc3C2)c1 | inactive
66 | COc1cc(Cl)c(C)cc1NC(=O)C(OC(=O)CNC(=O)c1ccccc1)c1ccccc1 (stereo not given) | inactive
67 | Cc1ccnc(NC(=S)N2CC3CN(c4ccc(Cl)cc4C(F)(F)F)CC3C2)c1 (stereo not given) | inactive
68 | Cc1cc(N[S+](=O)([O-])c2ccc3c(c2)CCC(=O)N3C)ccc1F | inactive
69 | CC1=CC(=O)C2C(C)(C)CCC[C@]2(C)[C@H]1CC[C@H](C)CC(=O)O (stereo not given in full) | inactive
70 | Cc1ccc(S(=O)(=O)Nc2cncc(C(=O)Nc3nc(-c4ccccc4)cs3)c2)cc1 | inactive
71 | COc1cc(-c2ccc3ncnc(NCc4ccc(C)o4)c3c2)cc(OC)c1OC | inactive
72 | c1cncc(CNc2ncnc3ccc(-c4ccc5c(c4)OCO5)cc23)c1 | inactive
73 | O=C(O)CNc1cccc(-c2nn3c(=O)cc(N4CCNCC4)nc3s2)c1 | inactive
74 | Nc1ccc(S(=O)(=O)N2CCCN(S(=O)(=O)c3ccc4c(c3)OCCO4)CC2)cc1 | inactive
75 | COc1ccccc1-c1csc(N2CCC(C(N)=O)CC2)n1 | inactive
76 | O=C(Nc1ccc(S(=O)(=O)Nc2nccs2)cc1)c1ccnc2ccccc12 | inactive
77 | Fc1cc(Nc2nc(-c3ccncc3)nc3ccccc23)ccc1-c1cccc(C(F)(F)F)c1 | inactive
78 | CCOC(=O)c1ccc(-c2ccc3ncnc(NCc4csc(C)n4)c3c2)o1 | inactive
79 | Cc1cc2c(s1)c1cnn(Cc3ccc(Cl)c(Cl)c3)c(=O)c1n2C | inactive
80 | CSc1ccc(CNc2ncnc3ccc(-c4c(C)noc4C)cc23)cc1 | inactive
